Results filed as inconclusive are left out. Activity calls are given as the source filed them. Unless noted, calls come from the whole dose curve; as a rule, active = well fitted cell-killing curve with a large enough effect in the repeat runs (not every such curve was filed as active); inconclusive = weak or mixed curves, or effect the other way; inactive = no such curve, though single readings can be large or run the other way.
% is set by controls: 0 for no effect and ±100 for the full control effect.

Bile acid receptor (Homo sapiens), sequence (Q96RI1 whole entry, looked up): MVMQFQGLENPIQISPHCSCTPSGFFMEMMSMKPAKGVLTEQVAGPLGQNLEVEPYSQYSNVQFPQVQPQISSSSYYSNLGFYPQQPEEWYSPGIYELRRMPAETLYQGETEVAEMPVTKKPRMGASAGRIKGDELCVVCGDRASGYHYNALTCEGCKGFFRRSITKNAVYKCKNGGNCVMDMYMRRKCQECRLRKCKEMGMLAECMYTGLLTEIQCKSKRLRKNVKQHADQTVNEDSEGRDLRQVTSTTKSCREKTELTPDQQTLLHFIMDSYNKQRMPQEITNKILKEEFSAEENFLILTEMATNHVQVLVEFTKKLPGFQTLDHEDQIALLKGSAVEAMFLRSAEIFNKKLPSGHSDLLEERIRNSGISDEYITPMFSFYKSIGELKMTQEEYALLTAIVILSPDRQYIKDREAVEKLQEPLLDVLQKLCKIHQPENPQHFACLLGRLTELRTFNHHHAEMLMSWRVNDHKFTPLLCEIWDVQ
Vitamin D3 receptor (Homo sapiens), sequence (P11473 whole entry, looked up): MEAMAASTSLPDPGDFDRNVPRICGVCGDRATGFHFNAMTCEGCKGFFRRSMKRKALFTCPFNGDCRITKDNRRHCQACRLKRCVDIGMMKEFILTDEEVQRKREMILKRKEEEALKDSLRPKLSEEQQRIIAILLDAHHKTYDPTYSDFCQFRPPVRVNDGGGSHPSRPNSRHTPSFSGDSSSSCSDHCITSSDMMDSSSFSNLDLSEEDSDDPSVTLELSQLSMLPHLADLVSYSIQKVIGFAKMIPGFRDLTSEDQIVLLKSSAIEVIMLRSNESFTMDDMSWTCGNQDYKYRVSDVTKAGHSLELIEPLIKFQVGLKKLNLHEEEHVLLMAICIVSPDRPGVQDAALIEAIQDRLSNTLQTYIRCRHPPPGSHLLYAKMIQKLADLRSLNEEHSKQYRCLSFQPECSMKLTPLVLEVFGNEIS

One assay has as its target Bile acid receptor (Homo sapiens) (UniProt Q96RI1). The assay can be described thus: qHTS assay to identify small molecule agonists of the farnesoid-X-receptor (FXR) signaling pathway (AID 743220; active = well fitted activation curve with a large enough effect in the signal ratio in the repeat runs, not every such curve was filed as active; the % refers to the signal ratio). As to conditions: HEK293T FXR-UAS-bla, beta-lactamase FRET ratio, 16 h; series mostly up to 62.6 µM; activation: at the top concentration. In a few lines:
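FXR-UAS-bla HEK 293T cells carrying a UAS-driven beta-lactamase reporter were plated for 5 h at 37C/5% CO2, then exposed to DMSO-dissolved Tox21 10K compounds for 16 h at 37C. A LiveBLAzer B/G FRET substrate was loaded for 2 h at room temperature before fluorescence reading.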
Consider `O=[N+]([O-])c1ccc2c3c(cccc13)CC2`, for which the “activation” value is -0.121% (inactive).

As to `CCCCc1ccc(O)cc1`, the “activation” value was -0.248% (inactive).

For the compound `CC(CC(C#N)(c1ccccc1)c1ccccc1)N(C)C` (stereo not drawn), the “activation” value was -4.01% [at 81.1 µM] (inactive).

On to `OCCBr`, for which the “activation” value was -1.12% (inactive).

Turning to `N#CC(Cl)(Cl)Cl`, the “activation” value was -0.802% (inactive).

In the case of `CCCCOC(=O)c1ccccc1C(=O)O`, the “activation” value was 0.308% (inactive).

`CC(=O)Nc1cc([As](=O)(O)O)ccc1O`: the “activation” value was -1.72% (inactive).

Turning to `CC(COc1ccc(Oc2ccccc2)cc1)Oc1ccccn1` (stereo not drawn), the “activation” value is -0.584% (inactive).

`CNC(=O)Oc1ccc(N(C)C)c(C)c1`: the “activation” value is -0.634% (inactive).

With `O=[N+]([O-])c1cccc(O)c1`, the “activation” value is -1.72% [at 81.1 µM] (inactive).

Take `CNC(=O)Oc1c(C(C)(C)C)cc(C)cc1C(C)(C)C`: the “activation” value was -2.01% (inactive).

Regarding `COCC(=O)N(c1c(C)cccc1C)N1CCOC1=O`, the “activation” value is -0.186% (inactive).

On to `CCOC(=O)CP(=O)(OCC)OCC`, for which the “activation” value was -0.328% (inactive).

Turning to `O=C(Nc1ccccc1)N(Cc1ccc(Cl)cc1)C1CCCC1`, the “activation” value was -3.03% (inactive).

As to `C[C@@H]1CN(C2CCC(C#N)(c3ccc(F)cc3)CC2)CC[C@]1(C(=O)O)c1ccccc1` (stereo partly drawn), the “activation” value was 2.07% (inactive).

Consider `CN/C(=N\[N+](=O)[O-])NCC1CCOC1` (stereo not drawn), for which the “activation” value is 3.47% (inactive).

As to `CN1CCN(C(=O)O[C@H]2c3nccnc3C(=O)N2c2ccc(Cl)cn2)CC1`, the “activation” value is 0.83% (inactive).

Take `COC(=O)C1=CCCN(C)C1`: the “activation” value is 0.397% (inactive).

With `CCC(C)n1c(=O)[nH]c(C)c(Br)c1=O` (stereo not drawn), the “activation” value is -2.12% (inactive).

Tested on in another assay: not listed separately
The assay can be described thus: qHTS assay to identify small molecule antagonists of the farnesoid-X-receptor (FXR) signaling pathway - cell viability counter screen (AID 743221). Note: nearly all actives have a fitted effect of over 50% in size. The conditions noted are these: FXR-bla HEK293T viability, CellTiter-Glo luminescence, 16 h; series mostly up to 62.6 µM; activity change, negative = cytotoxicity: at the top concentration. The method in brief:
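Here viability was scored by luminescence after CellTiter-Glo addition to wells already read for beta-lactamase. Prior treatment: compound plus CDCA (50 uM final), 16 h, 37 C, HEK 293T FXR-bla cells.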
A general note: qHTS replaces the single test concentration by a dilution series.
As for `NC(=O)c1cc([N+](=O)[O-])cc([N+](=O)[O-])c1`, the “activity change, negative = cytotoxicity” value is -3.18% (inactive).

Take `CN1CCC(O)(c2ccc(F)cc2)C(C(=O)c2ccc(F)cc2)C1` (stereo not drawn): the “activity change, negative = cytotoxicity” value is 5.61% (inactive).

For `O=[N+]([O-])c1ccc2c3c(cccc13)CC2`, the “activity change, negative = cytotoxicity” value is -22.2% (inactive).

For the compound `O=NN1CCCCC1`, the “activity change, negative = cytotoxicity” value is 0.31% (inactive).

In the case of `CCCCc1ccc(O)cc1`, the “activity change, negative = cytotoxicity” value was 9.38% (inactive).

Turning to `Clc1ccccc1N1CCNCC1`, the “activity change, negative = cytotoxicity” value was -4.86% (inactive).

Turning to `CC(CC(C#N)(c1ccccc1)c1ccccc1)N(C)C` (stereo not drawn), the “activity change, negative = cytotoxicity” value was -15% [at 81.1 µM] (inactive).

For the compound `CC(Cl)(Cl)[N+](=O)[O-]`, the “activity change, negative = cytotoxicity” value is 11.5% (inactive).

For the compound `OCCBr`, the “activity change, negative = cytotoxicity” value was -3.08% (inactive).

Regarding `OC(Cn1cncn1)(c1ccc(F)cc1)c1ccccc1F` (stereo not drawn), the “activity change, negative = cytotoxicity” value is -0.571% (inactive).

Regarding `N#CC(Cl)(Cl)Cl`, the “activity change, negative = cytotoxicity” value is -0.159% (inactive).

For the compound `N#Cc1c(Cl)cccc1Cl`, the “activity change, negative = cytotoxicity” value was -2.42% (inactive).

Take `CC(=O)Nc1cc([As](=O)(O)O)ccc1O`: the “activity change, negative = cytotoxicity” value was -3.92% (inactive).

With `COP(N)(=S)Oc1ccccc1C(=O)OC(C)C` (stereo not drawn), the “activity change, negative = cytotoxicity” value is -0.306% (inactive).

As to `CC1CCC(=O)O1` (stereo not drawn), the “activity change, negative = cytotoxicity” value is 6.72% (inactive).

For the compound `CC(COc1ccc(Oc2ccccc2)cc1)Oc1ccccn1` (stereo not drawn), the “activity change, negative = cytotoxicity” value was 9.97% (inactive).

Consider `CNC(=O)Oc1ccc(N(C)C)c(C)c1`, for which the “activity change, negative = cytotoxicity” value is 0.549% (inactive).

As to `O=[N+]([O-])c1cccc(O)c1`, the “activity change, negative = cytotoxicity” value was -6.96% [at 81.1 µM] (inactive).

Take `CNC(=O)Oc1c(C(C)(C)C)cc(C)cc1C(C)(C)C`: the “activity change, negative = cytotoxicity” value is -0.725% (inactive).

For `C[N+](C)=CCl`, the “activity change, negative = cytotoxicity” value is 4.58% (inactive).

Consider `CCOC(=O)C(c1c(O)c2ccccc2oc1=O)c1c(O)c2ccccc2oc1=O`, for which the “activity change, negative = cytotoxicity” value was 1.57% (inactive).

With `COCC(=O)N(c1c(C)cccc1C)N1CCOC1=O`, the “activity change, negative = cytotoxicity” value is 12.1% (inactive).

For the compound `Cc1ncc2n1-c1ccc(Cl)cc1C(c1ccccc1F)=NC2`, the “activity change, negative = cytotoxicity” value was 3.82% (inactive).

In the case of `CCOC(=O)CP(=O)(OCC)OCC`, the “activity change, negative = cytotoxicity” value is -3.28% (inactive).

For `C#C[C@]1(O)C=C[C@H]2[C@@H]3CCC4=CC(=O)CC[C@@H]4[C@H]3CC[C@@]21CC`, the “activity change, negative = cytotoxicity” value was -0.673% (inactive).

As to `O=C(Nc1ccccc1)N(Cc1ccc(Cl)cc1)C1CCCC1`, the “activity change, negative = cytotoxicity” value was -10.1% (inactive).

On to `C[C@@H]1CN(C2CCC(C#N)(c3ccc(F)cc3)CC2)CC[C@]1(C(=O)O)c1ccccc1` (stereo partly drawn), for which the “activity change, negative = cytotoxicity” value was 0.0787% (inactive).

As for `C[C@]12CC[C@H]3[C@@H](CC=C4C[C@@H](O)CC[C@@]43C)[C@@H]1CC[C@@H]2O`, the “activity change, negative = cytotoxicity” value was 0.166% (inactive).

With `CC(C(O)c1ccccc1)N(C)C/C=C/c1ccccc1` (stereo not drawn), the “activity change, negative = cytotoxicity” value was -2.27% (inactive).

Regarding `O=C(Oc1ccc(Br)cc1)N1CCN2CCC1CC2`, the “activity change, negative = cytotoxicity” value was -4.37% (inactive).

For the compound `CN/C(=N\[N+](=O)[O-])NCC1CCOC1` (stereo not drawn), the “activity change, negative = cytotoxicity” value is 5.74% (inactive).

With `CN1CCN(C(=O)O[C@H]2c3nccnc3C(=O)N2c2ccc(Cl)cn2)CC1`, the “activity change, negative = cytotoxicity” value is 9.25% (inactive).

In the case of `CCC/C(=N\OCC)C1=C(O)CC(CC(C)SCC)CC1=O` (stereo not drawn), the “activity change, negative = cytotoxicity” value is -2.02% [at 81.1 µM] (inactive).

Take `COC(=O)C1=CCCN(C)C1`: the “activity change, negative = cytotoxicity” value was 15.3% (inactive).

Turning to `CCC(C)n1c(=O)[nH]c(C)c(Br)c1=O` (stereo not drawn), the “activity change, negative = cytotoxicity” value is 8.54% (inactive).

The next assay deals with Vitamin D3 receptor (Homo sapiens) (UniProt P11473). The assay is described as follows: qHTS assay to identify small molecule agonists of the vitamin D receptor (VDR) signaling pathway (AID 743222; calls by dose curve). As to conditions: HEK293T VDR-UAS-bla, beta-lactamase FRET ratio, 16 h; series mostly up to 63.5 µM; activation: at the top concentration. In a few lines:
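Cells carrying a VDR-driven beta-lactamase reporter are seeded at 2,000 per well and rested 4 h. Compounds in DMSO are added for 16 h at 37C, and FRET substrate fluorescence is measured after 2 h at room temperature.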
Turning to `NC(=O)c1cc([N+](=O)[O-])cc([N+](=O)[O-])c1`, the “activation” value was 4.56% (inactive).

As for `CN1CCC(O)(c2ccc(F)cc2)C(C(=O)c2ccc(F)cc2)C1` (stereo not drawn), the “activation” value was -4.32% (inactive).

For `O=[N+]([O-])c1ccc2c3c(cccc13)CC2`, the “activation” value is 4.74% (inactive).

For `O=NN1CCCCC1`, the “activation” value was 4.47% (inactive).

In the case of `CC(Oc1ccc(Oc2ncc(C(F)(F)F)cc2Cl)cc1)C(=O)O` (stereo not drawn), the “activation” value was -7.5% (inactive).

Take `CC(CC(C#N)(c1ccccc1)c1ccccc1)N(C)C` (stereo not drawn): the “activation” value is -3.75% [at 81.1 µM] (inactive).

In the case of `CC(Cl)(Cl)[N+](=O)[O-]`, the “activation” value is -0.23% (inactive).

As to `OCCBr`, the “activation” value was 0.862% (inactive).

For the compound `OC(Cn1cncn1)(c1ccc(F)cc1)c1ccccc1F` (stereo not drawn), the “activation” value is -14.1% (inactive).

As for `CC(=O)Nc1cc([As](=O)(O)O)ccc1O`, the “activation” value is -3.13% (inactive).

As to `COP(N)(=S)Oc1ccccc1C(=O)OC(C)C` (stereo not drawn), the “activation” value was 1.47% (inactive).

As for `CC1CCC(=O)O1` (stereo not drawn), the “activation” value is 5.21% (inactive).

Turning to `CC(COc1ccc(Oc2ccccc2)cc1)Oc1ccccn1` (stereo not drawn), the “activation” value is 5.09% (inactive).

For the compound `O=[N+]([O-])c1cccc(O)c1`, the “activation” value was -3.52% [at 81.1 µM] (inactive).

With `CNC(=O)Oc1c(C(C)(C)C)cc(C)cc1C(C)(C)C`, the “activation” value is -6.15% (inactive).

`C[N+](C)=CCl`: the “activation” value is -1.13% (inactive).

`COCC(=O)N(c1c(C)cccc1C)N1CCOC1=O`: the “activation” value is 0.419% (inactive).

Consider `Cc1ncc2n1-c1ccc(Cl)cc1C(c1ccccc1F)=NC2`, for which the “activation” value was 3.02% (inactive).

For `O=CNC(N1CCN(C(NC=O)C(Cl)(Cl)Cl)CC1)C(Cl)(Cl)Cl` (stereo not drawn), the “activation” value is -7.21% (inactive).

As to `C#C[C@]1(O)C=C[C@H]2[C@@H]3CCC4=CC(=O)CC[C@@H]4[C@H]3CC[C@@]21CC`, the “activation” value is -8.35% (inactive).

For `C[C@@H]1CN(C2CCC(C#N)(c3ccc(F)cc3)CC2)CC[C@]1(C(=O)O)c1ccccc1` (stereo partly drawn), the “activation” value is 6.01% (inactive).

`C[C@]12CC[C@H]3[C@@H](CC=C4C[C@@H](O)CC[C@@]43C)[C@@H]1CC[C@@H]2O`: the “activation” value is 2.21% (inactive).

`CC(C(O)c1ccccc1)N(C)C/C=C/c1ccccc1` (stereo not drawn): the “activation” value was -15% (inactive).

With `O=C(Oc1ccc(Br)cc1)N1CCN2CCC1CC2`, the “activation” value is 4.18% (inactive).

Consider `CN/C(=N\[N+](=O)[O-])NCC1CCOC1` (stereo not drawn), for which the “activation” value is 4.96% (inactive).

As for `CN1CCN(C(=O)O[C@H]2c3nccnc3C(=O)N2c2ccc(Cl)cn2)CC1`, the “activation” value was 8.56% (inactive).

Regarding `CCC/C(=N\OCC)C1=C(O)CC(CC(C)SCC)CC1=O` (stereo not drawn), the “activation” value was -17.2% [at 81.1 µM] (inactive).

As to `COC(=O)C1=CCCN(C)C1`, the “activation” value was 14.5% (inactive).

Consider `CCC(C)n1c(=O)[nH]c(C)c(Br)c1=O` (stereo not drawn), for which the “activation” value was -6.6% (inactive).

The values above are taken from PubChem BioAssay (Tox21).
